Here are results for six compounds from PubChem BioAssay (EPA / NIEHS).

Read-out in assay [1]: Vascular endothelial growth factor receptor 2 (Homo sapiens) (UniProt P35968)
Kind of assay: BSK_4H_VEGFRII: BioMAP Diversity Plus: 4H Assay for Vascular endothelial growth factor receptor 2 (VEGFR2) Biomarker Activity (AID 2283031).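 As to AC50: cell-surface VEGFR2 protein level quantified by ELISA.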 The conditions noted are these: primary human endothelial cells (HUVEC); actives raise or lower the signal. The essentials: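 In this multiplexed HUVEC system, biomarker ELISA was performed after 24 h chemical exposure. Parallel SRB staining (TCA fixation, 560 nm) tracked cytotoxicity; DMSO served as baseline.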

Read-out in assay [2]: Human Leukocyte Antigen - DR isotype (HLADR), HLA-DRA (gene 3122)
Kind of assay: BSK_BE3C_HLADR: BioMAP Diversity Plus: BE3C Assay for Human Leukocyte Antigen - DR isotype (HLADR) Biomarker Activity (AID 2283032). The note with it: primary human bronchial epithelial cells; actives raise or lower the signal. In a few lines:
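Chemicals are dosed onto BE3C bronchial epithelial cultures of human origin and left 24 h. HLA-DR is then measured by ELISA, and the endpoint is fitted in both directions using DMSO as the activity baseline.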

Read-out in assay [3]: Vascular cell adhesion molecule 1 (VCAM1), VCAM1 (gene 7412)
The experiment in a line: BSK_4H_VCAM1: BioMAP Diversity Plus: 4H Assay for Vascular cell adhesion molecule 1 (VCAM1) Biomarker Activity (AID 2283033).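 As to outcome: cell-surface VCAM-1 protein measured by ELISA.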 The note with it: primary human endothelial cells (HUVEC); actives raise or lower the signal. In a few lines: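 Chemicals are added to primary human umbilical vein endothelial cells. After 24 h, VCAM-1 levels are measured by ELISA. Values come from bidirectional fitting referenced to DMSO.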

Read-out in assay [4]: Interferon-gamma inducible Protein 10 (IP10), CXCL10 (gene 3627)
Kind of assay: BSK_BE3C_IP10: BioMAP Diversity Plus: BE3C Assay for Interferon-gamma inducible Protein 10 (IP10) Biomarker Activity (AID 2283034). The note with it: primary human bronchial epithelial cells; actives raise or lower the signal. The essentials: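 IP-10 quantified by ELISA serves as the endpoint. Cells: primary human bronchial epithelium, read 24 h after compound addition. Activity is derived by bidirectional fitting with DMSO as negative control.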

Read-out in assay [5]: Monokine induced gamma interferon (MIG), CXCL9 (gene 4283)
Kind of assay: BSK_BE3C_MIG: BioMAP Diversity Plus: BE3C Assay for Monokine induced gamma interferon (MIG) Biomarker Activity (AID 2283035).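 As to outcome: MIG protein measured by ELISA in BE3C cultures after 24 h of dosing.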 The conditions noted are these: primary human bronchial epithelial cells; actives raise or lower the signal. The essentials:
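ELISA quantified MIG after 24 h exposure of primary bronchial epithelial cultures, analysed in both directions relative to DMSO. Cytotoxicity tracked in parallel cultures by sulforhodamine B staining.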

Read-out in assay [6]: Transforming growth factor beta 1 (TGFb1), TGFB1 (gene 7040)
The experiment in a line: BSK_BE3C_TGFb1: BioMAP Diversity Plus: BE3C Assay for Transforming growth factor beta 1 (TGFb1) Biomarker Activity (AID 2283036;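 as to outcome: TGF-b1 protein level measured by ELISA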). The conditions noted are these: primary human bronchial epithelial cells; actives raise or lower the signal. In a few lines:
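Bronchial epithelial primary cells are treated with test chemical, then TGF-b1 is quantified by ELISA after 24 hours. Values derive from bidirectional fitting against DMSO, with cytotoxicity checked by SRB staining in parallel cultures.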

Read-out in assay [7]: Plasminogen activator inhibitor-1 (PAI1), SERPINE1 (gene 5054)
Kind of assay: BSK_BE3C_PAI1: BioMAP Diversity Plus: BE3C Assay for Plasminogen activator inhibitor-1 (PAI1) Biomarker Activity (AID 2283037). The conditions noted are these: primary human bronchial epithelial cells; actives raise or lower the signal. In a few lines:
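Values derive from bidirectional fitting against DMSO baseline of PAI-1 levels, measured by ELISA in human bronchial epithelial cells 24 h after compound addition.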

Read-out in assay [8]: urokinase plasminogen activator (uPA), PLAU (gene 5328)
Kind of assay: BSK_BE3C_uPA: BioMAP Diversity Plus: BE3C Assay for urokinase plasminogen activator (uPA) Biomarker Activity (AID 2283038).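 As to outcome: uPA protein level quantified by ELISA in cell cultures; uPA read one day after compound addition.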 The conditions noted are these: primary human bronchial epithelial cells; actives raise or lower the signal. The essentials:
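Using confluent primary human lung bronchial epithelial cultures, we dosed chemicals, waited 24 h, then ran a uPA ELISA, fitting bidirectionally against DMSO.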

Read-out in assay [9]: Urokinase-type plasminogen activator receptor (uPAR), PLAUR (gene 5329)
Kind of assay: BSK_BE3C_uPAR: BioMAP Diversity Plus: BE3C Assay for Urokinase-type plasminogen activator receptor (uPAR) Biomarker Activity (AID 2283039).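 Also: uPAR protein level measured by ELISA on the cells; cells exposed to compound for one day before measurement.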 The conditions noted are these: primary human bronchial epithelial cells; actives raise or lower the signal. The essentials: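 Steps: dose human primary bronchial epithelial cells, incubate 24 h, measure uPAR by ELISA, then fit gain- or loss-of-signal response bidirectionally relative to DMSO.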

Read-out in assay [10]: Interleukin-6 (IL6), IL6 (gene 3569)
Kind of assay: BSK_CASM3C_IL6: BioMAP Diversity Plus: CASM3C Assay for Interleukin-6 (IL6) Biomarker Activity for (AID 2283040). The conditions noted are these: primary human coronary artery smooth muscle cells; actives raise or lower the signal.

Read-out in assay [11]: Tissue plasminogen activator (tPA), PLAT (gene 5327)
Kind of assay: BSK_BE3C_tPA: BioMAP Diversity Plus: BE3C Assay for Tissue plasminogen activator (tPA) Biomarker Activity (AID 2283041).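 As to outcome: tPA level quantified by ELISA one day after compound addition.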 The conditions noted are these: primary human bronchial epithelial cells; actives raise or lower the signal. In a few lines: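 Gain- or loss-of-signal in tPA, measured by ELISA, derived by bidirectional fitting against DMSO. Cells: human primary bronchial epithelial; read at 24 h after chemical dosing.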

Read-out in assay [12]: Interleukin-8 (IL8), CXCL8 (gene 3576)
The experiment in a line: BSK_CASM3C_IL8: BioMAP Diversity Plus: CASM3C Assay for Interleukin-8 (IL8) Biomarker Activity (AID 2283042).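 Also: IL-8 protein level quantified by ELISA.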 The conditions noted are these: primary human coronary artery smooth muscle cells; actives raise or lower the signal.

Read-out in assay [13]: Human Leukocyte Antigen - DR isotype (HLADR), HLA-DRA (gene 3122)
Kind of assay: BSK_CASM3C_HLADR: BioMAP Diversity Plus: CASM3C Assay for Human Leukocyte Antigen - DR isotype (HLADR) Biomarker Activity (AID 2283043).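 Also: cell-surface HLA-DR protein level quantified by ELISA.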 The conditions noted are these: primary human coronary artery smooth muscle cells; actives raise or lower the signal.

Read-out in assay [14]: Macrophage colony-stimulating factor (MCSF), CSF1 (gene 1435)
The experiment in a line: BSK_CASM3C_MCSF: BioMAP Diversity Plus: CASM3C Assay for Macrophage colony-stimulating factor (MCSF) Biomarker Activity (AID 2283044).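 Also: M-CSF protein amount quantified by ELISA after 24 h exposure.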 The note with it: primary human coronary artery smooth muscle cells; actives raise or lower the signal.

Read-out in assay [15]: Low-density lipoprotein receptor (LDLR), LDLR (gene 3949)
Kind of assay: BSK_CASM3C_LDLR: BioMAP Diversity Plus: CASM3C Assay for Low-density lipoprotein receptor (LDLR) Biomarker Activity (AID 2283045).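 Also: LDLR protein level on the cell surface quantified by ELISA.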 The conditions noted are these: primary human coronary artery smooth muscle cells; actives raise or lower the signal.

Read-out in assay [16]: Monocyte Chemoattractant Protein-1 (MCP1), CCL2 (gene 6347)
The experiment in a line: BSK_CASM3C_MCP1: BioMAP Diversity Plus: CASM3C Assay for Monocyte Chemoattractant Protein-1 (MCP1) Biomarker Activity (AID 2283046).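 Also: MCP-1 level quantified by ELISA 24 h after dosing.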 The note with it: primary human coronary artery smooth muscle cells; actives raise or lower the signal.

Assay [17] can be described thus: BSK_CASM3C_Proliferation: Cell Proliferation Assessment in the BioMAP Diversity Plus: CASM3C Assay (AID 2283047).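 Also: sulforhodamine B total protein stain as relative cell number at 560 nm; sub-confluent cells exposed 48 h before staining; fitted both ways against DMSO so gain or loss of cell number.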 The note with it: primary human coronary artery smooth muscle cells.
Read-out in assay [18]: Monokine induced gamma interferon (MIG), CXCL9 (gene 4283)
The experiment in a line: BSK_CASM3C_MIG: BioMAP Diversity Plus: CASM3C Assay for Monokine induced gamma interferon (MIG) Biomarker Activity (AID 2283048).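 Also: MIG protein level measured by ELISA.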 The note with it: primary human coronary artery smooth muscle cells; actives raise or lower the signal.

Read-out in assay [19]: serum amyloid A (SAA), SAA1 (gene 6288)
Kind of assay: BSK_CASM3C_SAA: BioMAP Diversity Plus: CASM3C Assay for serum amyloid A (SAA) Biomarker Activity (AID 2283049).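 Also: SAA protein level quantified by ELISA.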 The note with it: primary human coronary artery smooth muscle cells; actives raise or lower the signal.

A short description of assay [20]: BSK_CASM3C_SRB: Viability Assessment in the BioMAP Diversity Plus: CASM3C Assay (AID 2283050).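 Also: total protein by SRB staining as cytotoxicity measure in parallel cultures.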 The note with it: primary human coronary artery smooth muscle cells.

Some structures have more than one record in an assay (separate samples or runs), and their calls can disagree. Activity calls are given as the source filed them. The calls were made as follows: active = hit-call score of the fitted dose curve at least 0.9, where 1 is the maximum; inactive = score below 0.9.

As to `Cc1cccc(C)c1N`, the result in assay [1], in [2], in assay [3], in [4], in [5] and in assay [6] was inactive. The result in assay [7], in [8], in assay [9], in assay [10], in assay [11] and in assay [12] was inactive. For the same compound, the result in assay [13], in assay [14], in [15], in assay [16], in [17] and in assay [18] was inactive. The result in [19] and in assay [20] was inactive.

`O=C(NC(=O)c1c(F)cccc1F)Nc1cc(Cl)c(OC(F)(F)C(F)F)c(Cl)c1`: the outcome in assay [1], in [2], in assay [3], in assay [4], in assay [5] and in assay [6] was inactive. Further, the outcome in assay [7], in assay [8], in [9], in [10], in assay [11] and in assay [12] was inactive. Moreover, the outcome in assay [13], in [14], in [15], in assay [16], in assay [17] and in assay [18] was inactive. Besides, the outcome in assay [19] and in assay [20] was inactive.

Take `CCC(C)(c1ccc(O)cc1)c1ccc(O)cc1`: the outcome in assay [1], in assay [5], in assay [6], in [7], in assay [9] and in [10] was inactive. The result in [11], in [12], in assay [13], in assay [14], in [15] and in assay [16] was inactive. Besides, the result in [18], in assay [19] and in assay [20] was inactive. In addition, the AC50 – broadly, the concentration at which the activity in the assay is half-maximal – in [2] was 24.5 µM (active); in assay [4] it was 28.9 µM (active); in assay [8], 4.96 µM (active); in [17], 25.5 µM (active).

As for `Clc1ccc(C(c2ccccc2Cl)C(Cl)(Cl)Cl)cc1` (stereo not drawn), the AC50 in assay [1] is 17.2 µM (active); in assay [13], 17.6 µM (active); in assay [14], 13.8 µM (active); in [15] it was 14.3 µM (active); in [16] it was 23.7 µM (active); in assay [17], 20.1 µM (active). For the same compound, the AC50 in assay [20] is 22.8 µM (active). Also, the outcome in [2], in assay [4], in [5], in assay [6], in assay [7] and in [8] was inactive. Also, the outcome in assay [9], in [10], in [11], in assay [12] and in assay [18] was inactive.

`CC(C)(c1ccccc1)c1ccc(O)cc1`: the result in [1], in assay [8], in assay [9], in assay [10], in assay [12] and in [14] was inactive. The result in assay [15], in assay [16], in assay [18] and in [19] was inactive. Besides, the AC50 is 30.4 µM (active) in [2]; 32.1 µM (active) in [3]; 30.5 µM (active) in [4]; 32.2 µM (active) in assay [5]; 33.4 µM (active) in [6]; 34.1 µM (active) in [7]. For the same compound, the AC50 is 29.3 µM (active) in assay [11], 32.3 µM (active) in assay [13], 30.5 µM (active) in assay [17] and 29.5 µM (active) in assay [20].

For the compound `COc1ccc(O)c(C(C)(C)C)c1`, the result in [1], in [2], in assay [3], in [4], in assay [5] and in assay [7] was inactive. For the same compound, the result in assay [8], in [9], in [10], in [11], in assay [12] and in [13] was inactive. Moreover, the outcome in assay [14], in [15], in [16], in [17], in [18] and in assay [19] was inactive. In assay [20], the result was inactive. Besides, the AC50 in assay [12] is 5.43 µM (active); in assay [18], 3.97 µM (active).
